Data reported in PubChem BioAssay (NCATS).
Calls of active or inactive are those of the source. The call rests on the fitted dose curve; in most records, active means well fitted curve in the direction sought with a large enough effect; inconclusive means small, poorly fitted or top-dose-only effect, or effect the other way, or another doubt; inactive means no such curve, though single readings can be large or run the other way.

Each compound was assayed against Beta-2 adrenergic receptor (Homo sapiens) (UniProt P07550) (assay: qHTS validation assay of beta-arrestin-biased ligands of beta2-adrenergic receptor (AID 485366)). Conditions: cell-based beta-arrestin recruitment to ADRB2, qHTS; series mostly up to 46.1 µM.
Source text: NIH Molecular Libraries Probe Production Network [MLPCN]
NIH Chemical Genomics Center [NCGC]
PI: Bryan Roth and Bob Lefkowitz
The concept of biased agonism is an emerging concept of molecular pharmacology which proposes that seven transmembrane receptors (7TMRs) or G protein-coupled receptors (GPCRs), exist in multiple signaling conformations and complexes and that ligands (either agonists or antagonists) can induce signaling biased responses for distinct signal transduction cascades.
Furthermore, accumulating evidence over the last decade has drawn attention to a novel function of beta-arrestins as signal transducers that scaffold various signaling molecules upon activation of 7TMRs. […] This beta-arrestin-biased signaling presumably leads to distinct physiological outcomes from those by G protein activation.
Additionally, the active receptor conformations which […] on this beta-arrestin signaling are likely different from those activating G protein signaling
The goal of this screening project will be to discover and optimize novel beta-arrestin-biased ligands for beta2-AR signaling. A luminescent cell-based assay for beta2-AR-mediated agonism, known as the Tango assay, has been validated in which ligand binding of a recombinant beta2-AR and subsequent recruitment of a recombinant beta-arrestin lead to the release of the transcriptional activator tTA, which upregulates transcription of a tTA-responsive luciferase gene. […] Compounds were screened as a concentration-titration series that ranged from 46 microM to 0.6 nM.
NCGC Assay Protocol Summary:
Tango cells were dispensed into white, solid, tissue-culture-treated 1536-well plates at 1500 cells/well in DMEM, containing 1% fetal bovine serum (FBS). Then, 23 nL of compounds or DMSO were delivered to each well using a pin tool. Plates were incubated at 37 degrees C, 5% CO2 for 18 hr. Then 2.5 uL luminescent substrate mix (in-house prepared: 150 mM Tris-Cl, pH 7.6, 3 mM MgCl2, 1% Triton X-100, 5 mM DTT, 0.5 mM CoA, 0.15 mM ATP, 0.44 mM D-luciferin, final concentrations) was added to each well. Plates were then incubated for 15 minutes at room temperature, and subsequently measured on a ViewLux plate reader for luminescent signal using a clear filter with a 10 second exposure and 2x binning. The %Activity was determined from the corrected luminescence values.
Concentration-response curves were fitted to the signals arising from the resulting luminescence. The concentration-effect curves were then classified based on curve quality (r2), response magnitude and degree of measured activity, and compounds were subsequently categorized based on their curve class.
Keywords: biased agonism, beta2-AR, beta-arrestin, GPCR, 7TMR, Tango, luminescence, MLSMR, MLPCN, NIH Roadmap, qHTS, NCGC

Chain of Beta-2 adrenergic receptor (Homo sapiens) (P07550 whole entry, looked up): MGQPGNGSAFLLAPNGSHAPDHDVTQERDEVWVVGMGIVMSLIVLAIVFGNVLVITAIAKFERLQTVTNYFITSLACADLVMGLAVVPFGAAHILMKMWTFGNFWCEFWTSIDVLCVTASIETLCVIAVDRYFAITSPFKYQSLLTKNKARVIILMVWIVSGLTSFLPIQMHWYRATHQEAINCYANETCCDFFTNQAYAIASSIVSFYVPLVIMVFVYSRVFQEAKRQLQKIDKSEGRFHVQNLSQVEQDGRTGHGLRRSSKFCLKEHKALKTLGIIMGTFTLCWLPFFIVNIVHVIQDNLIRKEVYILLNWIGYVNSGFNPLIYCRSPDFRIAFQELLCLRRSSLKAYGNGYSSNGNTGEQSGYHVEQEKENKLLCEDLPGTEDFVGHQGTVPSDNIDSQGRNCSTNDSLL

SMILES | outcome
O=C(O)Cc1c[nH]c2ccc(O)cc12 | inactive
CCC1(O)CC2CN(CCc3c([nH]c4ccccc34)[C@@](C(=O)OC)(c3cc4c(cc3OC)N(C)C3[C@]45CCN4CC=C[C@@](CC)([C@@H](OC(C)=O)[C@]3(O)C(=O)OC)[C@H]45)C2)C1 (stereo not given in full) | inactive
NC/C=C\C(=O)O | inactive
NCC(O)c1ccc(O)c(O)c1 (stereo not given) | inactive
NC1(C(=O)O)CC1 | inactive
c1ccc(C(NCCNC(c2ccccc2)c2ccccc2)c2ccccc2)cc1 | inactive
N[C@H](C(=O)O)[C@H](O)C(=O)O | inactive
Cn1c(=O)c2[nH]c(C3CCCC3)nc2n(C)c1=O | inactive
O=c1cc(O)cc(/C=C/c2ccc(O)c(O)c2)o1 | inactive
Oc1cc(O)c2c(c1)O[C@H](c1ccc(O)c(O)c1)[C@@H](O)C2 | inactive
Cc1ccccc1/C=C/C1=NCCN1 | inactive
COc1ccc(-c2ccc(N)[n+](CCCC(=O)O)n2)cc1 | inactive
O=c1[nH]ccc2c(O)cccc12 | inactive
N#Cc1cc([N+](=O)[O-])c2sc(C(N)=O)[n+]([O-])c2c1 | inactive
CC(=O)O[C@H]1CC2(C)[C@@H](C[C@@H](O)[C@H]3[C@@]4(C)CC[C@@H](O)[C@@H](C)[C@@H]4CC[C@@]32C)C1=C(CCC=C(C)C)C(=O)O (stereo not given in full) | inactive
O=c1onc2n1-c1cc(Br)ccc1OC2 | inactive
CCCCCC(O)CCCC(=O)O (stereo not given) | inactive
C=CCN1CCc2c(cc(O)c(O)c2Br)[C@@H](c2ccccc2)C1 | inactive
Cc1cccc(C2CN(C)CCc3c2cc(O)c(O)c3Cl)c1 (stereo not given) | inactive
CN1CCN(c2nc3cc(C(F)(F)F)ccc3n3cccc23)CC1 | inactive

SMILES | outcome
CCCCCCCCCCCCCCC[C@H](O)[C@H](N)CO | inactive
COc1ccc2c(c1)c(CC(=O)O)c(C)n2Cc1ccc(Cl)cc1 | inactive
NCCNS(=O)(=O)c1cccc2c(Cl)cccc12 | inactive
CC(N)=NCCCC[C@@H](N)C(=O)O | inactive
CC[N+](CC)(CC)CC(=O)Nc1c(C)cccc1C | inactive
CNCCNS(=O)(=O)c1cccc2cnccc12 | inactive
O=C(O)c1cccnc1C(=O)O | inactive
N#CC(C#N)=C(N)/C(C#N)=C/c1ccc(O)cc1 | inactive
CCN(CC)CCCCCCCCOC(=O)c1cc(OC)c(OC)c(OC)c1 | inactive
CN1CCCC1CCOC(C)(c1ccccc1)c1ccc(Cl)cc1 (stereo not given) | inactive
Brc1c(Br)c(Br)c2[nH]cnc2c1Br | inactive
CN(C)S(=O)(=O)c1ccc2c(c1)/C(=C/c1cc3c([nH]1)CCCC3)C(=O)N2 | inactive
NC1(C(=O)O)CCCCC1 | inactive
NCC(O)(CS(=O)(=O)O)c1ccc(Cl)cc1 (stereo not given) | inactive
COc1ccccc1N1CCN(CCCNc2c(C)c(=O)n(C)c(=O)n2C)CC1 | inactive
NC(N)=NC(N)=Nc1ccccc1 | inactive
[N-]=[N+]=Nc1ccc(C(=O)CSC[C@H](NC(=O)CC[C@H](N)C(=O)O)C(=O)NCC(=O)O)cc1 | inactive
Nc1nc2ccc(Cl)cc2c2nc(-c3ccco3)nn12 | inactive
CC(N)=O | inactive
N#C/C(=C\c1ccc(O)c(O)c1)C(=O)NCCCNC(=O)/C(C#N)=C/c1ccc(O)c(O)c1 | inactive
